Experimental data from PubChem BioAssay.
Values joined by “and” are separate entries in the source; they are usually repeats but may differ in a detail not shown here. Identical values can stand only once. Active and inactive are the calls of the source. Unless noted, the rule behind the calls is not given here.

Legend:
[1] = HepG2 liver cancer cell viability effects, profiling panel, resazurin fluorescence, 24 h, PK04 Diversity Set (AID 1172); settings: higher = more signal; note: test concentration not given here
[2] = basal S. cerevisiae growth modulation, no modifier, primary screen, OD600, strain BY4716, 24 h, basal condition (AID 1173); settings: OD600, 24 h, higher = more signal, called active from +8 up or from −8 down
[3] = MM1S myeloma cell viability, profiling panel, resazurin fluorescence, basal, 24 h, PK04 Diversity Set (AID 1174); settings: higher = more signal, called active from +8 up or from −8 down;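 note: MM1S multiple myeloma cell line; test concentration not given here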
[4] = biological target: Dihydroorotate dehydrogenase (quinone), mitochondrial (Plasmodium falciparum (isolate 3D7)) (UniProt Q08210); experiment: PfDHODH enzyme inhibitors, primary screen, biochemical, C-terminal His tag, absorbance 600 nm (AID 1175); settings: DCIP absorbance 600 nm, higher = more signal, called active from +8 up or from −8 down;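 note: recombinant parasite enzyme with a five histidine tag at its C terminus; test concentration not given here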
[5] = P. aeruginosa biofilm formation inhibitors, primary screen, strain PAO1, LB-PBS medium, absorbance 600 nm (AID 1176); note: test concentration not given here; settings: P. aeruginosa PAO1 growth/biofilm, A600, 12 h; higher = more signal
[6] = S. cerevisiae RM11-1a growth modifiers, primary screen, strain RM11-1a, OD600, basal, 24 h (AID 1177); settings: OD600, 24 h, higher = more signal, called active from +8 up or from −8 down;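 note: cultures grown under basal conditions with no added stressor; test concentration not given here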
[7] = E. coli acrAB mutant growth effects, primary screen, E. coli filamentation inducers, strain DRC39, OD650, 24 h (AID 1178); settings: higher = more signal, called active from +8 up or from −8 down;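 note: growth measured as culture turbidity by optical density at 650 nm; test concentration not given here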
[8] = E. coli acrAB mutant growth effects, primary screen, E. coli filamentation inducers, strain DRC39, OD650, 48 h (AID 1179);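 note: screen aims at cell division blockers that make cells filament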; settings: E. coli DRC39 delta-acrAB growth, higher = more signal, called active from +8 up or from −8 down
[9] = RPMI8226 myeloma cell viability, profiling panel, resazurin fluorescence, basal, 24 h, PK04 Diversity Set (AID 1180); settings: higher = more signal;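 note: RPMI8826 multiple myeloma cell line at 5000 cells per well; test concentration not given here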
[10] = biological target: E3 ubiquitin-protein ligase XIAP (Homo sapiens) (UniProt P98170); experiment: XIAP binders, primary screen, biophysical, small-molecule microarray, fluorescence 635 nm (AID 1181); settings: small-molecule microarray binding, higher = more signal;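 note: score merges 667 nm emission and signal to noise over triplicate slides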
Sequence of E3 ubiquitin-protein ligase XIAP (Homo sapiens) (P98170 whole entry, looked up): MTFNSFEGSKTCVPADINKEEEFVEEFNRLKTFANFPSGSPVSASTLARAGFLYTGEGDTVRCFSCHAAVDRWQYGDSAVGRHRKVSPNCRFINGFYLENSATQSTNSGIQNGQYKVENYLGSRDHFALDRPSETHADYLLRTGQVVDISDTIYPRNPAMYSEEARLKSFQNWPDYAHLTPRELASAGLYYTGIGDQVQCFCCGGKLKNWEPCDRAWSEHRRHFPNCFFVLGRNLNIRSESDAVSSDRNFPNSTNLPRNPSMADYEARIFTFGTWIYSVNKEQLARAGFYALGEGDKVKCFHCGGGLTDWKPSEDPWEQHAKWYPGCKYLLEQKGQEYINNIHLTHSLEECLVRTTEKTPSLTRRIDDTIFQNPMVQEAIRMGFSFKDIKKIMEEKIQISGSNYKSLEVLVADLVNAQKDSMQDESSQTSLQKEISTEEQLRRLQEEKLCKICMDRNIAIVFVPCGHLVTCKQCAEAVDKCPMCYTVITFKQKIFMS

Sequence of Dihydroorotate dehydrogenase (quinone), mitochondrial (Plasmodium falciparum (isolate 3D7)) (Q08210 whole entry, looked up): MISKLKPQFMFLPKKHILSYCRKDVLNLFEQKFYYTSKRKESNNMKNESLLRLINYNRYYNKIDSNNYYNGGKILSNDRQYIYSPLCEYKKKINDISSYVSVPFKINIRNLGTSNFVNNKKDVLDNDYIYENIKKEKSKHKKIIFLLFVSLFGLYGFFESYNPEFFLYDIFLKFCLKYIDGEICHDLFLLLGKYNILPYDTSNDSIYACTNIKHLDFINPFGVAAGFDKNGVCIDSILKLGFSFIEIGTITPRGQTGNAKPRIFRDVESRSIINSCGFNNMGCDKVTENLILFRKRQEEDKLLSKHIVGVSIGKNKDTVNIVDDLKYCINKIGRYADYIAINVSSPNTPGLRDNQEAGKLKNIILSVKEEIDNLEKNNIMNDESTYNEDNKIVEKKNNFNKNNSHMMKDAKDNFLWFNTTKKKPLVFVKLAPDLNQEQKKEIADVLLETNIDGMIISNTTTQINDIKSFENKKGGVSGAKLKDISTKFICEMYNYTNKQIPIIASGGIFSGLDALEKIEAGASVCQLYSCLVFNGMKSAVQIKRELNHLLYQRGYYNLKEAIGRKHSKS

SMILES	z-score [1]	z-score [2]	z-score [3]	composite z-score [4]	z-score [5]	z-score [6]	z-score [7]	z-score [8]	z-score [9]	composite z-score [10]
Cc1ccc(S(=O)(=O)N[C@@H]2COC(=O)CC=C[C@@H](C)[C@@H]3C=C[C@H](O)[C@@H](COC(=O)CC=C[C@H]2C)O3)cc1	-0.29 and 0.458	-0.595 (inactive) and 0.228 (inactive)	-0.0856 (inactive) and 0.441 (inactive)	0.178 (inactive) and -4.95 (inactive)	-0.212 (inactive) and -0.0781 (inactive)	-0.169 (inactive) and -0.14 (inactive)	0.245 (inactive) and -1.15 (inactive)	0.0957 (inactive) and -0.599 (inactive)	-0.541 and 0.341	-0.138 and -0.124
C[N+](C)(C)CCCCCCNC(=O)[C@@H]1C[C@@H]2C(=O)N[C@@H](CCCC[N+](C)(C)C)C(=O)N2[C@@H]1c1ccc(O)cc1	0.104 and 0.822	0.292 (inactive) and 0.384 (inactive)	0.436 (inactive) and 0.422 (inactive)	-0.792 (inactive) and -0.983 (inactive)	-0.462 (inactive) and 0.0499 (inactive)	1.06 (inactive) and 1.11 (inactive)	0.52 (inactive) and -0.04 (inactive)	0.801 (inactive) and -0.431 (inactive)	0.608 and -0.287	-0.277 and -0.227
CC(C)CCN1CCc2nc(-c3ccccc3)c3c(c2C1)CO[C@@H](C)C3	-0.123	-1.08 (inactive)	-0.0881 (inactive)	-0.363 (inactive)	-0.188 (inactive)	0.396 (inactive)	0.66 (inactive)	0.0602 (inactive)	0.129	0.201
C=CCN(CCCCC)C(=O)C(c1cccs1)N(C(=O)/C=C\C(=O)O)c1ccc(CCO)cc1 (stereo not given)	-0.524 and -0.698	-0.238 (inactive) and -0.173 (inactive)	-0.585 (inactive) and -0.372 (inactive)	-0.249 (inactive) and -0.533 (inactive)	-0.553 (inactive) and -0.621 (inactive)	0.741 (inactive) and 0.428 (inactive)	0.191 (inactive) and 0.129 (inactive)	0.712 (inactive) and 0.685 (inactive)	-0.359 and -0.583	-0.346 and -0.138
C=CC[C@@H](O)c1ccc(OCCO)cc1	-0.369 and -0.32	-5.91 (inactive) and -1.94 (inactive)	-1.12 (inactive) and -0.281 (inactive)	-0.744 (inactive) and -1.16 (inactive)	0.674 (inactive) and 0.945 (inactive)	-1.1 (inactive) and -1.56 (inactive)	0.0207 (inactive) and 0.149 (inactive)	0.433 (inactive) and 0.571 (inactive)	0.0629 and 0.237	-0.31 and -0.102
C=CCN(CCCCC)C(=O)C1N(CCOCCO)C(=O)C2C(C(=O)O)C3C=CC21O3 (stereo not given)	-0.541 and -0.785	0.709 (inactive) and 1.12 (inactive)	-0.885 (inactive) and -1.41 (inactive)	1.39 (inactive) and -0.109 (inactive)	-0.553 (inactive) and -0.469 (inactive)	0.892 (inactive) and 0.451 (inactive)	-0.649 (inactive) and -0.537 (inactive)	-0.496 (inactive) and -0.506 (inactive)	-0.724 and -0.899	-0.113 and -0.124
C=CCN(CCCC)C(=O)C1N(C(C)(C)CO)C(=O)C2C(C(=O)O)C3C=CC21O3 (stereo not given)	0.043 and 0.688	0.709 (inactive) and -0.0821 (inactive)	-0.0251 (inactive) and -0.847 (inactive)	-1.46 (inactive) and 0.0326 (inactive)	0.385 (inactive) and 0.0126 (inactive)	-0.902 (inactive) and -1.02 (inactive)	0.378 (inactive) and 0.096 (inactive)	0.0298 (inactive) and -0.182 (inactive)	-0.131 and -0.803	-0.162 and -0.195
C=CCN(C(=O)C1N(c2c(Cl)cccc2CO)C(=O)C2C(C(=O)O)C3C=CC21O3)c1ccc(OC)cc1 (stereo not given)	-0.48 and 0.737	-0.566 (inactive) and -0.241 (inactive)	-1.03 (inactive) and 0.874 (inactive)	-0.394 (inactive) and -0.0226 (inactive)	-0.137 (inactive) and -0.428 (inactive)	0.344 (inactive) and -1.83 (inactive)	-0.237 (inactive) and 1.79 (inactive)	-0.293 (inactive) and 1.93 (inactive)	-0.509 and 1.06	0.281 and -0.152
C=CCN(C(=O)C1N(C(C)(C)CO)C(=O)C2C(C(=O)O)C3C=CC21O3)C(C)(C)C (stereo not given)	-0.724 and -0.381	1 (inactive) and 0.053 (inactive)	-0.638 (inactive) and 0.113 (inactive)	1.3 (inactive) and -0.307 (inactive)	-0.456 (inactive) and 0.109 (inactive)	1.16 (inactive) and 1.25 (inactive)	-0.706 (inactive) and 0.32 (inactive)	-0.687 (inactive) and 0.356 (inactive)	-0.319 and -0.0012	-0.326 and -0.212
COC(=O)CC=C[C@@H](C)[C@@H](CO)NS(=O)(=O)c1ccc(C)cc1	0.553 and -0.369	0.909 (inactive) and -1.39 (inactive)	0.0323 (inactive) and -0.548 (inactive)	0.581 (inactive) and -0.0189 (inactive)	0.013 (inactive) and 0.204 (inactive)	-0.214 (inactive) and -0.162 (inactive)	-0.0056 (inactive) and 0.413 (inactive)	-0.214 (inactive) and 0.297 (inactive)	0.519 and -0.314	-0.275 and 0.0656
C=CCN(C(=O)C(c1cccs1)N(C(=O)/C=C\C(=O)O)c1ccc(CCO)cc1)c1ccc(OC)cc1 (stereo not given)	0.495 and -0.158	-1.66 (inactive) and -1.5 (inactive)	0.777 (inactive) and 0.249 (inactive)	-1.09 (inactive) and -4.45 (inactive)	0.413 (inactive) and -0.497 (inactive)	-0.405 (inactive) and 0.127 (inactive)	1 (inactive) and 0.244 (inactive)	0.78 (inactive) and 0.864 (inactive)	0.32 and 0.335	0.184 and 0.284
Cc1ccc(S(=O)(=O)N[C@H]2COC(=O)[C@@H](C)COC(=O)[C@H](C)NC(=O)CC=C[C@H]2C)cc1	0.949	-0.878 (inactive)	0.799 (inactive)	-0.0791 (inactive)	-0.814 (inactive)	-0.233 (inactive)	0.45 (inactive)	-0.166 (inactive)	1.23	-0.43
CCOC(=O)[C@H](Cc1ccccc1)NC(=O)CCC1CC(OC(=O)NCc2cccc3ccccc23)CC2(CCCC(COC(=O)NCCCN3CCCC3=O)O2)O1 (stereo not given in full)	0.968	-1.78 (inactive)	1.07 (inactive)	-1.19 (inactive)	0.639 (inactive)	-0.697 (inactive)	-0.35 (inactive)	-0.209 (inactive)	1.75	-0.336
C=CCN(CCCC)C(=O)C(c1cccs1)N(C(=O)/C=C\C(=O)O)c1ccc(CCO)cc1 (stereo not given)	-0.289 and -0.837	-0.561 (inactive) and -0.0853 (inactive)	-0.508 (inactive) and -2.49 (inactive)	-0.133 (inactive) and 0.117 (inactive)	-0.208 (inactive) and -0.469 (inactive)	0.24 (inactive) and 0.473 (inactive)	0.596 (inactive) and 0.709 (inactive)	0.597 (inactive) and 0.915 (inactive)	-0.213 and -0.931	-0.102 and 0.0641
C=CCN(Cc1ccccc1)C(=O)C1N(CCCCCCO)C(=O)C2C(C(=O)O)C3C=CC21O3 (stereo not given)	-0.29 and 0.875	-0.356 (inactive) and -0.726 (inactive)	-0.231 (inactive) and 0.723 (inactive)	-0.248 (inactive) and -1.43 (inactive)	0.95 (inactive) and 0.441 (inactive)	-0.325 (inactive) and -0.784 (inactive)	0.0108 (inactive) and 0.14 (inactive)	-0.187 (inactive) and -0.172 (inactive)	-0.615 and 0.439	0.0898 and -0.395
CC(C)=NO[C@@H](C)c1cc(-c2c(C)cc(C)cc2C)no1	-0.18	-2.48 (inactive)	0.672 (inactive)	-2.98 (inactive)	0.499 (inactive)	-0.395 (inactive)	-0.328 (inactive)	-2.9 (inactive)	0.0684	0.0251
CCN1C(=O)[C@H]2[C@H]3[C@H](O)[C@H](O)CC(=NOC)[C@@H]3CC[C@H]2C1=O	0.146	-1.88 (inactive)	0.0831 (inactive)	-0.581 (inactive)	0.924 (inactive)	-0.458 (inactive)	0.759 (inactive)	0.953 (inactive)	0.0325	0.487
